From PubChem BioAssay AID588493 (Sanford-Burnham Center for Chemical Genomics, 2011)
Hit rate of the full screen: of about 360,000 compounds, about 2,100 (0.58%) were called active.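 The calls were made as follows: active = inhibition at 20 µM, scaled to each plate's controls, above about 33% (limit read from the data); inactive = the rest.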 What follows is part of a selection rich in actives, with near analogues and random picks from the rest.

target: 26S proteasome non-ATPase regulatory subunit 14 (Homo sapiens) (UniProt O00487); experiment: inhibition of 26S proteasome subunit Rpn11 – biochemical, fluorescence polarization, uHTS, primary screen (AID 588493); details: human 26S proteasome, Ub4-pepOG fluorescence polarization; at 20 µM; hits give high values; 20S core pre-blocked with epoxomicin
Sequence (O00487 whole entry, looked up): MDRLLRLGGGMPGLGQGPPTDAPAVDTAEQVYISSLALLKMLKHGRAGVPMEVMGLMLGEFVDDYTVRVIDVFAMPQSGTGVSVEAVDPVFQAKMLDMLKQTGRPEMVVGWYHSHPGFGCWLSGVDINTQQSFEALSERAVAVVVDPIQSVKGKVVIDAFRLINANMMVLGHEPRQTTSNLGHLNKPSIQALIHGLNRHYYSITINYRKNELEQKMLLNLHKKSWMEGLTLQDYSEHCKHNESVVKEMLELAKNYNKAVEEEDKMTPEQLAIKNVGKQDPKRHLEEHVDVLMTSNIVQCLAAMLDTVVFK

Row | Compound | inhibition
1 | CCOc1ccc(-n2c(SCC(=O)Nc3cc(C(=O)O)ccc3Cl)nc3ccccc3c2=O)cc1 | 2.7% (inactive)
2 | Cc1nnc(N/N=C/c2ccccn2)[nH]c1=O | 6.9% (inactive)
3 | Cc1ccc2[nH]c(C(=O)O)c(NC(=O)c3ccccc3[N+](=O)[O-])c2c1 | 3.4% (inactive)
4 | NC(=O)c1cc(S(=O)(=O)NCCCc2ccco2)cs1 | -4.1% (inactive)
5 | CONc1nc2nonc2nc1NOC | 2.2% (inactive)
6 | CCn1c(-c2cc(OC)ccc2OC)csc1=Nc1c(C)n(C)n(-c2ccccc2)c1=O | 1.2% (inactive)
7 | CC(=O)N1CCN(Cc2cc(=O)oc3cc(C)ccc23)CC1 | 9.9% (inactive)
8 | CN(C)C(=O)c1cccc(-c2cnc3sc(NCc4ccc5c(c4)OCO5)nn23)c1 | -1.9% (inactive)
9 | O=C1c2ccccc2S(=O)(=O)c2cc(N3CCN(c4ccccn4)CC3)ccc21 | 40.2% (inactive)
10 | Cc1c(-c2ccccc2)cn2c1-c1ccc(C)n1CC2 | 44.5% (active)
11 | Cc1cc2c(cc1C)N1C(=O)c3cc4ccccc4cc3NC(=O)C1C(=O)N2 (stereo not given) | 7% (inactive)
12 | O=c1cc(CN2CCCCCCC2)c2c(ccc3ccccc32)o1 | 6.4% (inactive)
13 | COc1ccc(CC(=O)Nc2ccc(-c3nnc(-c4ccc(C)cc4)o3)cc2)cc1 | 32.7% (active)
14 | CCCC[C@H]1COCCS(=O)(=O)N1Cc1cccc(Cl)c1 | 7.9% (inactive)
15 | Cc1nnc(SC(C)C(=O)c2c[nH]c3ccccc23)n1C1CC1 (stereo not given) | -0.9% (inactive)
16 | CC(C)(C)NC(=O)COc1ccc(CNc2ccc3[nH]c(=O)[nH]c3c2)cc1 | -10.4% (inactive)
17 | COc1ccc(-n2c(SCC(=O)Nc3sc4c(c3C#N)CCCC4)nnc2-c2ccc(O)cc2)cc1 | 59.6% (active)
18 | CC(C)CC(NC(=O)C1CCCN1C(=O)[C@@H](C)NC(=O)OCc1ccccc1)C(=O)NCC(N)=O (stereo not given in full) | -2.1% (inactive)
19 | CCOc1ccc(NC(=O)c2ccc(NC(=O)COC(=O)c3ccc(NC(=O)CC#N)cc3)cc2)cc1 | 128% (active)
20 | CN1CCN(c2ccc(NC(=O)c3cc(Cl)c4c(c3)OCCO4)cc2)CC1 | -0.3% (inactive)
21 | O=[N+]([O-])c1ccccc1Nc1ccc(O)cc1 | 0.3% (inactive)
22 | CC(C)Cn1c(=O)c2ccccc2n2c(CCC(=O)NCc3ccccn3)nnc12 | 4.1% (inactive)
23 | O=C(c1cc(-c2ccc(Cl)s2)nc2ccccc12)N1CCOCC1 | -0.8% (inactive)

Row | Compound | inhibition
24 | Cc1ccc(N=Cc2c(O)n(-c3nccs3)c(=O)c3ccccc23)c(C)c1 | -26.4% (inactive)
25 | COc1ccc(CCNC(=O)COc2cc(C)cc3oc(=O)c(C)c(C)c23)cc1OC | 0% (inactive)
26 | O=C(COC(=O)COc1cccc(F)c1)NCC1CCCCC1 | -7.3% (inactive)
27 | CC(=O)N(O)CCCCCNC(=O)CCC(=O)N(O)CCCCCNC(=O)CCC(=O)N(O)CCCCCNC(=O)CCC(=O)O | -7% (inactive)
28 | CC1Cc2ccccc2N1S(=O)(=O)c1cccc(C(=O)NCC(c2ccco2)N2CCCC2)c1 (stereo not given) | 5.2% (inactive)
29 | CCOC(=O)CSc1nnc(CNC(=O)Cc2ccccc2)n1-c1ccccc1OC | 0.1% (inactive)
30 | CCN1CCCC1CNC(=O)c1cc2c(=O)n(C)c3ccccc3c2n1C (stereo not given) | 66.2% (active)
31 | O=C(Nc1c[nH]c(=O)[nH]c1=O)OCc1ccccc1 | -11.5% (inactive)
32 | CC(=O)Nc1ccccc1Sc1ccc2c3c(cccc13)C(=O)N(c1ccc(C)cc1)C2=O | 48.3% (active)
33 | CN(C)CCOc1cccc(Br)c1 | -7.4% (inactive)
34 | Cc1ccc(Nc2nnc(SC(C)C(=O)NC3CC3)s2)cc1 (stereo not given) | 4.1% (inactive)
35 | O=C1CSC(=S)N1/N=C/c1ccc(O)c([N+](=O)[O-])c1 | 48.1% (active)
36 | COCc1c(C(=O)N/N=C\c2cccnc2)nnn1-c1nonc1N | -1.2% (inactive)
37 | O=C1Nc2ccc(Br)cc2/C1=N/N=C/C1=C(N2CCOCC2)C(=C\c2ccccc2)/CC1 | 8% (inactive)
38 | CC(=O)/C(=N\Nc1ccc(Cl)cc1Cl)Sc1cccc2cccnc12 | 78.5% (active)
39 | COc1ccc(Cl)cc1NC(=O)COC(=O)c1ccc(Br)o1 | -3.1% (inactive)
40 | Cc1cccc(NS(=O)(=O)c2ccc([N+](=O)[O-])cc2)n1 | -2.6% (inactive)
41 | O=C1NC(Nc2nc3ccccc3s2)(C(F)(F)F)C(=O)N1C1CCCCC1 (stereo not given) | 3.6% (inactive)
42 | COc1ccc(C(CC(=O)Nc2ccc(C)cc2)NC(=O)C(F)(F)F)cc1 (stereo not given) | -7.5% (inactive)
43 | COc1ccc(NC(=S)N2CCC(NC(=O)c3cccc(F)c3)CC2)cc1 | 6.4% (inactive)
44 | CN(C)c1ccc(-n2cccc2/C=N/n2cnnc2)cc1 | 1.5% (inactive)
45 | O=C(Nc1ccc(N2CCCC2=O)cc1)c1cncc(Br)c1 | -4.8% (inactive)
46 | CCN(CC)S(=O)(=O)c1ccc2nc(CSc3nnnn3-c3ccc(O)cc3)[nH]c2c1 | 0.9% (inactive)

Row | Compound | inhibition
47 | O=C(CN1C(=O)CC(c2ccccc2)S(=O)(=O)c2ccccc21)NC1CCCC1 (stereo not given) | -1.6% (inactive)
48 | CC(C)Cn1c(CCC(=O)O)ccc1-c1cccs1 | 39.7% (active)
49 | N#Cc1c(-c2ccc(Cl)cc2)c2c([nH]c1=S)CCCC2 | 10.1% (inactive)
50 | CCOC(=O)C(=O)Nc1nc(-c2ccccc2)c(CC)s1 | 3.6% (inactive)
51 | Cc1c(NC(=O)CSc2cccc3cccnc23)c(=O)n(-c2ccccc2)n1C | 48.6% (active)
52 | COc1cccc(-c2nn(-c3ccccc3)cc2/C=C(\C#N)C(=O)NCCCn2ccnc2)c1 | 56% (active)
53 | CCN(CC(=O)NCc1cccs1)S(=O)(=O)c1ccc(NC(C)=O)cc1 | -1.7% (inactive)
54 | Nc1nonc1-n1nnc(C(=O)N/N=C/c2cc(Br)ccc2O)c1CSC1=NCCS1 | 43.6% (active)
55 | Cc1ccc(NC(=O)COc2ccc(/C=N\NC(=O)c3cccnc3)cc2)cc1C | 91% (active)
56 | CCCCC(C(=O)NC(C)(C)C)N(Cc1ccccc1)C(=O)c1snc(C(N)=O)c1N (stereo not given) | -1.4% (inactive)
57 | COc1cc(CN(C)Cc2nc3cc(C(F)(F)F)ccc3c(=O)[nH]2)ccc1OC(F)F | 5% (inactive)
58 | Cc1ccc(/C=N/NC(=O)CSc2nc3ccccc3o2)cc1 | 1% (inactive)
59 | CCOC(=O)c1cc(C(C)C)sc1NC(=O)COC(=O)c1nccnc1N | 16.7% (inactive)
60 | O=C(CNC(=O)c1ccc(Cl)cc1Cl)NCC(=O)Nc1ccccc1N1CCOCC1 | -2.4% (inactive)
61 | CCC/C=C(\CCC)C(NC(=O)Cc1ccccc1)c1ccc(C(=O)OC)cc1 (stereo not given) | 40.7% (active)
62 | Cc1nc(N)sc1N=Nc1c(C)n(C)n(-c2ccccc2)c1=O | 8.3% (inactive)
63 | CSc1ccccc1NC(=O)C(C)N1C(=O)c2ccccc2S1(=O)=O (stereo not given) | -7.1% (inactive)
64 | CCOc1cc(/C=N/NC(=O)CN2CCCCC2)ccc1O | -1.4% (inactive)
65 | O=C(NCc1ccco1)C1CCCN(S(=O)(=O)c2cnc[nH]2)C1 (stereo not given) | -5.5% (inactive)
66 | COC(=O)CCSc1cc([N+](=O)[O-])cc2c1c(C1OCCS1)nn2-c1ccccc1 (stereo not given) | 14% (inactive)
67 | O=C(N/N=C\c1cccc(Br)c1)c1ccccc1-n1cccc1 | 23.2% (inactive)
68 | O=C(CN1C(=O)CSc2ncccc21)N1CCOCC1 | -4.6% (inactive)
69 | CCC(=O)N(C)C(c1ccccc1Cl)c1nnnn1-c1c(C)cccc1C (stereo not given) | 2.8% (inactive)

Row | Compound | inhibition
70 | CCCNC(=O)C1(C)CCN(C(=O)c2ccccc2OC(F)(F)F)C1 (stereo not given) | -2.7% (inactive)
71 | CS(=O)(=O)c1ccc(C(=O)OCC(=O)NNC(=O)COc2ccc(Cl)cc2)cc1 | 22.5% (inactive)
72 | CCOc1cc(/C=C2\SC(N3CCCC(C)C3)=NC2=O)ccc1O (stereo not given) | 62.1% (active)
73 | COc1ccc(NC(=O)c2ccco2)cc1NC(=O)c1ccc(C#N)cc1F | -5.8% (inactive)
74 | O=C(Cc1ccc(F)cc1)N1CCN=C1SCc1cccc([N+](=O)[O-])c1 | 3% (inactive)
75 | Cc1nc2ccc(C(=O)N3CCSCC3)cc2s1 | 93.1% (active)
76 | O=C(NCc1ccc(Cl)cc1)C1CCN(S(=O)(=O)c2cccs2)CC1 | 4.3% (inactive)
77 | Cc1cc(C)nc(NC2=NCC(=O)N2c2ccc(Cl)cc2)n1 | 4.1% (inactive)
78 | Cc1ccc(Cl)cc1NC(=O)COC(=O)C1CCCCC1 | -8.8% (inactive)
79 | CCCc1cc(=O)[nH]c(SCC(=O)Nc2sc3c(c2C#N)CCCC3)n1 | 2% (inactive)
80 | Cc1ccc(C2CCN(C(=S)Nc3cccc(Cl)c3)C2)cc1 (stereo not given) | -2.1% (inactive)
81 | CC(C)S(=O)(=O)c1csc(NC(=O)Nc2ccc(Cl)cc2)c1Cl | 1.6% (inactive)
82 | COc1cccc(CNC(=O)C2CCN(S(=O)(=O)c3cccc4cccnc34)CC2)c1 | 7.6% (inactive)
83 | O=C(OCc1cc(Cl)ccc1OC(F)F)c1cccnc1 | 9.5% (inactive)
84 | CCN1CCN(c2cc3nc(C)n(Cc4ccccc4)c(=O)c3cc2NC(=O)c2ccccc2F)CC1 | 47.3% (active)
85 | COC(=O)[C@]1(C)CCC[C@@]2(C)C3CC[C@]4(OC(C)=O)C[C@@]3(CCC21)CC4=NO (stereo not given in full) | 0.3% (inactive)
86 | CC(=O)n1cc([C@H]2C=C(C(=O)N3CCOCC3)O[C@@H](OCc3ccc(CO)cc3)C2)c2ccccc21 | 3.9% (inactive)
87 | CC1CCCCC1NC(=O)CCS(=O)(=O)c1cccc2nonc12 (stereo not given) | -3.4% (inactive)
88 | COc1cc(/C=N/NC(=O)c2cccnc2)ccc1OC(=O)c1cccc(Br)c1 | -13.5% (inactive)
89 | Cc1ccc2c(c1)N(CC(=O)N1CCOCC1)C(=O)CO2 | -3.1% (inactive)
90 | O=C(NCc1ccco1)C1CCCN(S(=O)(=O)c2ccccc2)C1 (stereo not given) | -4.7% (inactive)
